Sampled rows, rich in hits. Any-hit rate of the full collection: about 3.9%.
HT1080-NT tox: qHTS for induction of synthetic lethality in tumor cells producing 2HG: qHTS for the HT-1080-NT fibrosarcoma cell line; HT-1080-NT fibrosarcoma viability, CellTiter-Glo ATP luminescence, 48 h; Potency, µM (series often up to 46.1 µM), usual class: cytotoxic; hit rate 1.6% among 360,000; AID 686970, 2013;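 also: NT is the 2HG producing partner of a matched IDH1 knockdown line; nearly all actives have a fitted effect of over 55% in size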
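750 cells/well, RPMI + 5% FBS; 2 h settle, compound pin-transfer, 48 h at 37 degrees C. CellTiter-Glo 10 min RT, luminescence. Normalized to DMSO and media-only wells.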
ATXN2 expr inh: Primary qHTS for Inhibitors of ATXN expression; HEK-293 ATXN2-luciferase reporter, luminescence, 24 h; Potency, µM (doses to about 57 µM), most hits filed as inhibitors; hit rate 0.72% among 360,000; also: nearly all actives have a fitted effect of over 55% in size
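ATXN2-luciferase reporter cells (luciferase flanked by upstream and downstream ATXN2 gene portions) were treated 24 h at 37 °C with compounds at up to 57 uM. SteadyGlo luminescence gave expression; GF-AFC fluorescence gave viability.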
HepG2 viability: qHTS for Inhibitors of TGF-b: Cytotox Counterscreen; HepG2 CAGA-GFP viability, ATP luminescence, 18 h; hit rate 0.76% among 410,000; Potency, µM (titrated, usually from 46.1 µM), hits mostly cytotoxic
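CellTiter-Glo luminescence gave cytotoxicity after 18 hours at 37 degrees C. The cells were HepG2 CAGA-GFP in 1% FBS DMEM, stimulated with 500 pg/mL TGF-beta after compound addition. %Activity was normalised to no-cell wells (complete cell-killing) and DMSO (no toxicity), and curves were fitted and classified.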
HT1080 IDH1KD tx: qHTS for induction of synthetic lethality in tumor cells producing 2HG: qHTS for the HT-1080-IDH1KD cell line | HT-1080 IDH1 knockdown viability, ATP luminescence, 48 h | Potency, µM (top dose mostly 46.1 µM), actives largely listed as cytotoxic | hit rate 2% among 360,000
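% activity derives from luminescence (CellTiter-Glo), normalised to DMSO and no-cell wells. HT-1080-IDH1KD cells, 750/well, had 48 h compound exposure at 37 °C.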
TGFb SMAD3 inh: qHTS for Inhibitors of TGF-b; HepG2 CAGA-GFP TGF-b/SMAD3 reporter, GFP fluorescence, 18 h; TGF-beta stimulated, 500 pg/mL final; Potency, µM (highest dose often 46.1 µM), usual class: inhibitors; hit rate 1.2% among 410,000; AID 588855, 2011; also: nearly all actives have a fitted effect of over 65% in size
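TGF-beta reporter screen: HEPG2 CAGA-GFP, 1% FBS, 500 pg/mL TGF-beta final, 18 h; per-cell GFP summed per well; curves fitted and categorized by class.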
S2 tox: Viability Counterscreen for Primary qHTS for Inhibitors of ATXN expression | S2 cells (HEK-293 line with an ATXN2-luciferase reporter) viability, CellTiter-Fluor protease fluorescence, 24 h | Potency, µM (series often up to 56.7 µM), most hits filed as cytotoxic | hit rate 0.49% among 400,000; also: nearly all actives have a fitted effect of over 40% in size
Numbers stand for hits; 0 = inactive; ? = inconclusive; - = not tested or not shown; ! = not confirmed by another sample; [ ] = remark or other dose. Calls follow the shape of the dose curve; as a rule, active = well fitted curve in the direction sought with a large enough effect; inconclusive = small, poorly fitted or top-dose-only effect, or another doubt; inactive = no such curve, though single readings can be large; an effect the other way counts as inactive or inconclusive.

SMILES | HT1080-NT tox | ATXN2 expr inh | HepG2 viability | HT1080 IDH1KD tx | TGFb SMAD3 inh | S2 tox
COc1cc(CN2c3ccc(Br)cc3C(=O)CS2(=O)=O)cc(OC)c1 | - | - | 0 | - | 11.2µM | -
CC1(Cc2ccc(OC(F)(F)F)cc2)C(=O)Nc2ccc(OC(F)(F)F)cc21 (configuration not stated) | ? | ? | 18µM | ? | ? | ?
CCCCOC(=O)c1ccc(NS(=O)(=O)c2c(C)nc3scc(C)n3c2=O)cc1 | - | 0 | 0 | - | 11µM | 0
CCOC(=O)c1cc2c(=O)n3ccccc3nc2n(CCCOC)c1=NC(=O)c1cc2ccccc2o1 | - | 0 | 0 | - | 0 | 0
CC(=O)/C(N=Nc1cccc(C(F)(F)F)c1)=C(\C)O | 0 | 0 | 0 | 0 | 0 | 0
CCN(CC)CCn1c(-c2ccccc2)csc1=Nc1ccccc1 | - | ? | 0 | - | 13µM | -
O=[N+]([O-])c1ccc(C2=NN(CCO)C(=Nc3ccc(OC(F)(F)F)cc3)SC2)cc1 | ? | 0 | 0 | 15µM | ? | 0
C=CCOc1c(Br)cc(/C=C2\SC(=Nc3ccccc3)NC2=O)cc1OC | 0 | - | 16µM | 0 | ? | ?
CCN(CC)c1ccc2c(-c3ccc(S(=O)(=O)O)cc3S(=O)(=O)[O-])c3ccc(=[N+](CC)CC)cc-3oc2c1 | ? | ? | 0 | ? | 0 | 12.6µM
NS(=O)(=O)c1cc(C(=O)NN2C[C@H]3[C@H]4CCC(C4)[C@H]3C2)ccc1Cl | - | 0 | - | - | - | 0
Cc1cc(-c2ccnc(-n3ncc(C(=O)NCC4CCCN(C)C4)c3C3CC3)n2)c(C)s1 (configuration not stated) | - | - | - | - | - | 0
COc1cc(-c2nc3ccc(Cl)cn3c2Nc2ccc3c(c2)OCO3)ccc1O | - | ? | 0 | - | ? | 18µM
O=C(COc1ccc(F)cc1)Nc1ccc2nc(SCC(=O)N3CCOCC3)sc2c1 | - | - | 0 | - | 0 | -
CC1CCN(S(=O)(=O)c2cc(C(=O)Nc3ccc(Br)cc3F)n(C)c2)CC1 | - | 0 | 0 | - | 11.2µM | 0
CCn1c2ccccc2nc2cc3c(cc21)c(Cl)c(=O)c1ccccc13 | ? | - | 0 | 21µM | 18µM | -
Cc1ccc(Nc2nc(=O)c3cc([N+](=O)[O-])ccc3s2)cc1 | 0 | - | 0 | 0 | 0 | 0
CC1=C(c2ccc(C)c(C)c2)S(=O)(=O)N=C1N1CCC(C(=O)N2CCC(C)CC2)CC1 | - | 0 | 0 | - | ? | 0
Cc1cc(C2CCCCC2)n(O)c(=O)c1 | 8.2µM | 18µM | 0 | 18µM | ? | 20µM!
COC1=CC(=O)c2ccccc2C1=O | 11.6µM | 28.2µM | 2.24µM | 5.17µM | 1.41µM | 0
CCN(CC)c1ccc(/C=N/NC(=O)c2ccco2)cc1 | ? | 0 | 0 | 2.59µM | ? | ?
COc1ccc(OC)c2sc(N3CCN(C(=O)c4ccc5c(c4)CCCC5)CC3)nc12 | - | ? | 0 | - | ? | ?
CCN(Cc1ccccc1)S(=O)(=O)c1ccc(C(=O)N(CCCN(C)C)c2nc3cc(C)cc(C)c3s2)cc1 | 16.4µM | ? | 0 | 23.1µM | ? | 25.1µM
O=C(Nc1cc(C(F)(F)F)ccc1Cl)c1cc(-c2ccc3c(c2)OCCO3)on1 | - | 0 | 0 | - | 0 | 0
COCc1c(C(=O)NC2CCCC2)cnn1-c1nccc(-c2ccco2)n1 | - | - | - | - | - | 0
COc1ccccc1N1CCN(c2ncnc3c2cnn3-c2cc(Cl)ccc2C)CC1 | - | ? | 0 | - | 0 | 0
SMILES | HT1080-NT tox | ATXN2 expr inh | HepG2 viability | HT1080 IDH1KD tx | TGFb SMAD3 inh | S2 tox
Cc1ncc2c(c1CNC(=O)c1cncs1)CCN(C(=O)c1ccc(C(F)(F)F)cc1)C2 | - | - | - | - | - | 0
O=C(N/N=C/c1cn(-c2cccs2)nc1-c1ccccc1)c1ccccc1O | ? | 0 | 0 | 21µM | 11µM | ?
CN(C)c1ccc(-c2csc(C(C)(O)c3cccc(F)c3)n2)cc1 (configuration not stated) | 26µM | 0 | 0 | ? | ? | 0
CCN1C(=O)c2cccc3c(Cl)ccc(c23)C1=O | 0 | 0 | 0 | 0 | 0 | -
CCC/C=C/c1ccc(CN2C(C(C)C)C(=O)N(Cc3cn(Cc4ccco4)nn3)CCS2(=O)=O)cc1 (configuration not stated) | ? | ? | 0 | ? | 11.2µM | ?
COc1ccccc1OCCn1c(C(C)Oc2ccccc2)nc2ccccc21 (configuration not stated) | - | 0 | 0 | - | 11µM | 0
COc1ccc(C2(CNC(=O)C(=O)Nc3ccccc3C)CCCC2)cc1OC | - | 0 | 0 | - | 0 | 0
O=C(CCc1ccccc1)Nc1ccncc1 | 0 | 0 | 0 | 0 | 0 | 0
Cc1cccc(-c2noc(-c3c(C)noc3C)n2)c1 | 0 | 0 | 0 | 0 | 0 | 0
NC1=NC(=Nc2ccc(Cl)cc2)c2ccccc21 | 0 | 0[11.3 µM] | 0 | ? | 0 | 0
CCOC(=O)C1=C(N)n2c(s/c(=C\c3ccncc3)c2=O)=C(C(=O)OCC)C1c1ccncc1 (configuration not stated) | 0 | 0[11.3 µM] | 0 | 0 | 0 | 0
CCc1ccc(CNC(=O)c2cc3c(C)nc4ccccc4c3o2)cc1 | 0 | 20µM | 0 | 0 | ? | ?
Cc1nc(C)c(CC(=O)N2CCOc3ccc(CN4CCOCC4)cc3C2)s1 | - | - | - | - | - | 0
O=C1CN(C(=O)Cc2ccc(F)cc2)C(c2ccccc2)c2cc(Br)ccc2N1 (configuration not stated) | - | 0 | 0 | - | 0 | 0
Cc1c(C(=O)N(C)Cc2cscn2)sc2ncnc(NC[C@H]3CCc4ccccc4O3)c12 | - | - | - | - | - | 0
COC(=O)C(C(=O)OC)C(CC(=O)c1ccc(C)cc1)c1cc(OC)c(OC)c(OC)c1 (configuration not stated) | 0 | 0 | 0 | 0 | 0 | 0
Cc1cc(C(=O)N2CC=C(c3ccccc3)CC2)c2ccccc2n1 | ? | ? | 0 | 1.6µM | ? | ?
CCc1ccc(OCC(=O)NC(NC(=S)Nc2ccc(Cl)cc2)C(Cl)(Cl)Cl)cc1 (configuration not stated) | ? | ? | 8.91µM | ? | 7.08µM | -

Screening results (PubChem)
